Reference: PubChem BioAssay AID1611 (NINDS Approved Drug Screening Program, 2009)

Assay: HSE-luciferase reporter activators – cell-based (AID 1611)
Conditions: human cells, HSE-luciferase heat shock reporter; stronger effect = higher value

Row | Compound | fold change
1 | CC(COc1ccccc1)NC(C)[C@H](O)c1ccc(O)cc1 (stereo not given in full) | 5.01
2 | CN=C(NC#N)NCCSCc1nc[nH]c1C | 0.5
3 | CC(=O)OCC(=O)[C@H]1CCC2C3CCC4=CC(=O)CC[C@]4(C)C3CC[C@@]21C (stereo not given in full) | 1.05
4 | O=C(O)c1ccccc1O | 0.73
5 | CC(C)CC(NC(=O)CCN)C(=O)O (stereo not given) | 1.04
6 | CCCCCC(C)N (stereo not given) | 1.8
7 | NC(=O)NC1NC(=O)NC1=O (stereo not given) | 0.91
8 | CC1(C)S[C@@H]2[C@H](NC(=O)[C@H](NC(=O)N3CCNC3=O)c3ccccc3)C(=O)N2C1C(=O)O (stereo not given in full) | 0.89
9 | NNC(=O)c1ccncc1 | 0.48
10 | CN(C)CCOC(c1ccccc1)c1ccccc1 (tested in a mixture with another compound) | 0.8
11 | CN(C)C(=O)C(CCN1CCC(O)(c2ccc(Cl)cc2)CC1)(c1ccccc1)c1ccccc1 | 1.52
12 | CCCCc1oc2ccccc2c1C(=O)c1cc(I)c(OCCN(CC)CC)c(I)c1 | 0.84
13 | NCCCCC(N)C(=O)NC(Cc1ccc(O)cc1)C(=O)NC(CCCCN)C(=O)O (stereo not given) | 0.95
14 | O=C(CCCN1CC=C(n2c(=O)[nH]c3ccccc32)CC1)c1ccc(F)cc1 | 0.88
15 | CC[C@H]1OC(=O)[C@H](C)[C@@H](O[C@H]2C[C@@](C)(OC)[C@@H](O)[C@H](C)O2)[C@H](C)[C@@H](O[C@@H]2O[C@H](C)C[C@H](N(C)C)[C@H]2O)[C@](C)(O)C[C@@H](C)CN(C)[C@H](C)[C@@H](O)[C@]1(C)O | 293
16 | COc1ccc(C2Sc3ccccc3N(CCN(C)C)C(=O)C2OC(C)=O)cc1 (stereo not given) | 0.53
17 | CC1(C)O[C@@H]2CC3C4C[C@H](F)C5=CC(=O)C=CC5(C)C4C(O)CC3(C)[C@]2(C(=O)CO)O1 (stereo not given in full) | 1.4
18 | CN(C)CC/C=C1\c2ccccc2Sc2ccc(Cl)cc21 | 1.34
19 | Cn1c(=O)c2[nH]cnc2n(C)c1=O | 1.18
20 | Fc1ccc(C(c2ccc(F)cc2)N2CCN(C/C=C/c3ccccc3)CC2)cc1 | 1.3

Row | Compound | fold change
21 | CO[C@H]1C[C@H](O[C@H]2[C@H](C)[C@@H](OC3O[C@H](C)C[C@H](N(C)C)[C@H]3O)[C@@H](C)C[C@]3(CO3)C(=O)[C@H](C)[C@@H](O)[C@@H](C)[C@@H](C)OC(=O)[C@@H]2C)O[C@@H](C)[C@@H]1O (stereo not given in full) | 0.75
22 | O=C(O)C1CCCNC1 (stereo not given) | 0.81
23 | NC(N)=NC(N)=Nc1ccccc1 | 0.95
24 | CCCn1c(=O)c2[nH]c(C3CCCC3)nc2n(CCC)c1=O | 0.74
25 | COc1c(C)c2c(c(O)c1C/C=C(\C)CCC(=O)O)C(=O)OC2 | 0.85
26 | Oc1ccc(Cl)c2cccnc12 | 1.15
27 | COc1ccc2cc([C@H](C)C(=O)O)ccc2c1 | 0.71
28 | CC[C@]12CCCN3CCc4c(n(c5ccccc45)[C@](O)(C(=O)OC)C1)[C@@H]32 | 1.14
29 | CC(=O)Nc1nnc(S(N)(=O)=O)s1 | 0.33
30 | CC(=O)O[C@]1(C(C)=O)CCC2C3C=C(Cl)C4=CC(=O)[C@@H]5C[C@@H]5[C@]4(C)C3CC[C@@]21C (stereo not given in full) | 9.01
31 | CN(Cc1cnc2nc(N)nc(N)c2n1)c1ccc(C(=O)N[C@@H](CCC(=O)O)C(=O)O)cc1 | 0.91
32 | N[C@@H]1[C@@H](O)[C@H](O)[C@@H](CO)O[C@H]1O | 1.15
33 | O=C1CCC(N2C(=O)c3ccccc3C2=O)C(=O)N1 (stereo not given) | 0.89
34 | CO/N=C(/C(=O)NC1C(=O)N2C(C(=O)O)=C(COC(N)=O)CSC12)c1ccco1 (stereo not given) | 1
35 | COc1ccc(NS(=O)(=O)c2ccc(N)cc2)nn1 | 1.39
36 | CC(=O)Oc1ccc2c(c1)CCC1C2CC[C@@]2(C)C1CC[C@@H]2OC(C)=O (stereo not given in full) | 1.07
37 | Nc1ccc(S(=O)(=O)Nc2cnc3ccccc3n2)cc1 | 1.17
38 | CC(=O)Oc1cccc(O)c1 | 0.84
39 | CCN(CC)CCOC(=O)C(c1ccccc1)c1ccccc1 | 1.24
40 | COc1ccc2c(c1)c(CC(=O)O)c(C)n2C(=O)c1ccc(Cl)cc1 | 0.9
